CYP2C19 inh – human CYP2C19 inhibition. inhibition, % at 5 µM. AID 778. CYP2C19 Supersomes, luciferin-H EGE luminescence, 30 min. P33261. 96,000 tested, 21% active;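 active = CYP2C19 inhibition above a set limit at 5 µM in the primary screen, cut at about 50% in these data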;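 note: plate controls were negative control wells for no effect and 2.5 mM tranylcypromine positive control for full effect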
CYP2C19 activ – increases human CYP2C19 enzyme activity | recombinant CYP2C19, luciferin-H EGE luminescence; hits give high values; 0 = fully inhibited enzyme, 1 = untreated enzyme | 96,000 tested, under 10 active | AID 1025 | P33261 | activation factor at 5 µM;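 active = activation factor of at least 2 at 5 µM in the primary screen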;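 note: 0 = wells with 2.5 mM tranylcypromine and 1 = vehicle-only wells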
CYP2C9 inh – blocks human cytochrome P450 2C9; CYP2C9 Supersomes, luciferin-H conversion, luminescence; inhibition, % at 5 µM; 96,000 tested, 20% active; AID 777;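 active = blocking of liver enzyme CYP2C9 beyond about 50% at 5 µM, limit read from the data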
Cav32 inh – human Cav3.2 channel inhibition, primary screen. 100,000 tested, 4% active. B-score at 10 µM. AID 449739. Cav3.2-expressing cells, Fluo-4 calcium fluorescence FDSS; hits give low values. O95180;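 active = single-dose well whose peak fluorescence ratio is a statistical outlier from its plate by either plate-standardised score or position-corrected B-score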
CYP2C9 act – activators of human CYP2C9; AID 1024; 96,000 tested, 1.4% active; P11712; activation factor at 5 µM; recombinant CYP2C9, luciferin-H conversion, luminescence; hits give high values; factor 1 = untreated enzyme, 0 = blocked;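 active = activation factor of 2 or more for CYP2C9 at a 5 µM dose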;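 note: 0 = sulfaphenazole-blocked wells and 1 = vehicle-only wells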
* = called active by the depositor. A selection: hits, their analogues and other compounds. The true share with any hit is near 27%.

For COc1cc2oc3ccccc3c2cc1N(CC(=O)N1CCCCC1)S(=O)(=O)c1ccc(C)cc1 the results were CYP2C19 inh 1, CYP2C19 activ 1, CYP2C9 inh 38, Cav32 inh -0.49 and CYP2C9 act 0.6.
Screening Cc1cc(NC(=O)CCC(=O)N(c2ccc(F)cc2)C(C(=O)NC2CCCC2)c2ccncc2)no1 (configuration not stated) returned CYP2C19 inh 48, CYP2C19 activ 0.5, CYP2C9 inh 30 and CYP2C9 act 0.7.
O=S(=O)(c1cc(C(F)(F)F)ccc1Cl)N1CCCCCC1 was read as CYP2C19 inh 21, CYP2C19 activ 0.8, CYP2C9 inh -87, Cav32 inh -1.5 and CYP2C9 act 1.9.
Screening COc1ccc(NC(=O)CCC2COc3ccccc3O2)c(OC)c1 (configuration not stated) returned CYP2C19 inh 83*, CYP2C19 activ 0.2, CYP2C9 inh 26, Cav32 inh -0.55 and CYP2C9 act 0.7.
Screening CN(CC(=O)Nc1ccccc1Br)Cc1nc2ccccc2c(=O)[nH]1 returned CYP2C19 inh 83*, CYP2C19 activ 0.2, CYP2C9 inh 81* and CYP2C9 act 0.2.
`CCCn1c(/N=C/c2c[nH]c3ccccc23)nc2ccccc21` gave CYP2C19 inh 4, CYP2C19 activ 1, CYP2C9 inh 15, Cav32 inh 0.013 and CYP2C9 act 0.8.
For Cc1ccc(CNc2ccc3c(c2)OCO3)cc1 the results were CYP2C19 inh 22, CYP2C19 activ 0.8, CYP2C9 inh 10, Cav32 inh -0.45 and CYP2C9 act 0.9.
O=C(Nc1ccc(N=Nc2ccccc2)cc1)c1ccc(Cl)cc1Cl was read as CYP2C19 inh -8, CYP2C19 activ 1.1, CYP2C9 inh -7, Cav32 inh -0.36 and CYP2C9 act 1.1.
COCCn1c(=O)c2c(nc3n2CCN3c2ccc(C)cc2)n(C)c1=O was read as CYP2C19 inh 1, CYP2C19 activ 1, CYP2C9 inh 0, Cav32 inh 0.19 and CYP2C9 act 1.
Cc1cc(C(=O)CSc2nnc(-c3cccs3)n2Cc2ccccc2)c(C)n1C was read as CYP2C19 inh 42, CYP2C19 activ 0.6, CYP2C9 inh 43, Cav32 inh -3.7 and CYP2C9 act 0.6.
Screening Cc1ccc(C(C(=O)NC2CCCC2)N(C(=O)Cc2cccs2)c2ccc(C)c(C)c2)o1 (configuration not stated) returned CYP2C19 inh 10, CYP2C19 activ 0.9, CYP2C9 inh -5, Cav32 inh -2.3* and CYP2C9 act 1.
Screening COc1cc(OC)c(N2CC34C=CC(O3)C(C(=O)O)C4C2=O)cc1Cl (configuration not stated) returned CYP2C19 inh -4, CYP2C19 activ 1, CYP2C9 inh -7, Cav32 inh -0.21 and CYP2C9 act 1.1.
`CC1CCCCC1NC(=O)C(Cc1ccccc1)NS(=O)(=O)c1cccs1` (configuration not stated) gave CYP2C19 inh 84*, CYP2C19 activ 0.2, CYP2C9 inh 73*, Cav32 inh -1.7 and CYP2C9 act 0.3.
CCc1ccc(OCc2nc(-c3ccccn3)no2)c(Br)c1 was read as CYP2C19 inh 95*, CYP2C19 activ 0.1, CYP2C9 inh 74*, Cav32 inh -4.6* and CYP2C9 act 0.3.
For CSc1nnnn1-c1ccc(C(=O)OCC(=O)N2CCOCC2)cc1 the results were CYP2C19 inh -11, CYP2C19 activ 1.1, CYP2C9 inh -18, Cav32 inh -0.0094 and CYP2C9 act 1.2.
CCCCCCNC(=O)c1c(O)c2ccccc2[nH]c1=O was read as CYP2C19 inh 18, CYP2C19 activ 0.8, CYP2C9 inh 28, Cav32 inh -0.5 and CYP2C9 act 0.7.
For O=C(Cn1cnc([N+](=O)[O-])c1)Nc1cc(Oc2ccc(Cl)cc2Cl)cc([N+](=O)[O-])c1 the results were Cav32 inh -0.0032.
O=C(COc1ccccc1)Nc1nnc(-c2ccccc2)o1 was read as CYP2C19 inh 6, CYP2C19 activ 0.9, CYP2C9 inh 36, Cav32 inh -0.73 and CYP2C9 act 0.6.
CC1CCCN(S(=O)(=O)c2ccc(NC(=O)CCN3C(=O)c4ccccc4C3=O)cc2)C1 (configuration not stated) was read as CYP2C19 inh 4, CYP2C19 activ 1, CYP2C9 inh 45 and CYP2C9 act 0.5.
Screening COc1ccccc1C(=O)NC(C)c1nc2ccccc2[nH]1 (configuration not stated) returned CYP2C19 inh 56*, CYP2C19 activ 0.4, CYP2C9 inh 55*, Cav32 inh 0.075 and CYP2C9 act 0.5.
Screening COCCOC(=O)C1=C(C)NC2=C(C(=O)CC(C)(C)C2)C1c1cc2c(cc1Br)OCO2 (configuration not stated) returned CYP2C19 inh 94*, CYP2C19 activ 0.1, CYP2C9 inh 81*, Cav32 inh 0.24 and CYP2C9 act 0.2.
`OC(Cn1cncn1)c1ccc(Cl)cc1Cl` (configuration not stated) gave CYP2C19 inh 98*, CYP2C19 activ 0, CYP2C9 inh 56*, Cav32 inh -0.093 and CYP2C9 act 0.4.
COc1cc(/C=C(/C#N)c2ccccc2)ccc1Oc1ccc([N+](=O)[O-])cn1 was read as CYP2C19 inh 32, CYP2C19 activ 0.7, CYP2C9 inh 59*, Cav32 inh -2.4 and CYP2C9 act 0.4.
`O=C(CSc1ccc2ccccc2n1)c1ccc2c(c1)OCO2` gave CYP2C19 inh 28, CYP2C19 activ 0.7, CYP2C9 inh 33, Cav32 inh 0.14 and CYP2C9 act 0.7.
`Cc1ccc(C2CC(c3cccs3)n3nc(N)nc3N2)cc1` (configuration not stated) gave CYP2C19 inh 51*, CYP2C19 activ 0.5, CYP2C9 inh 21, Cav32 inh -0.087 and CYP2C9 act 0.8.
`Cc1cc(C(=O)Cn2nnc(-c3ccc(Cl)cc3)n2)c(C)n1CC1CCCO1` (configuration not stated) gave Cav32 inh -5.2*.
NCCCC[C@H](NC(=O)C1CCNCC1)c1nnc(CN)o1 was read as Cav32 inh 0.14.
C(=C\c1ccccc1)/C=N/n1cnnc1 was read as CYP2C19 inh 84*, CYP2C19 activ 0.2, CYP2C9 inh 28, Cav32 inh 1.5 and CYP2C9 act 0.7.
Screening COc1cc(NC(=O)CN2C(=O)c3ccccc3C2=O)c(C(=O)O)cc1OC returned CYP2C19 inh -16, CYP2C19 activ 1.2, CYP2C9 inh 3, Cav32 inh 1 and CYP2C9 act 1.
Cc1nn(-c2ccccc2)c(C)c1/C=N/NC(=O)c1cc(C2CC2)[nH]n1 was read as CYP2C19 inh 60*, CYP2C19 activ 0.4, CYP2C9 inh 58*, Cav32 inh -0.039 and CYP2C9 act 0.4.
`O=C(c1ccc(Cn2c(=O)[nH]c3ccccc3c2=O)cc1)N1CCN(c2ccc(F)cc2)CC1` gave CYP2C19 inh 88*, CYP2C19 activ 0.1, CYP2C9 inh 62*, Cav32 inh -9* and CYP2C9 act 0.4.
For CC(=O)Nc1cccc(NC(=O)CCCC(=O)O)c1 the results were CYP2C19 inh 3, CYP2C19 activ 1, CYP2C9 inh 3, Cav32 inh -1.3 and CYP2C9 act 1.
Screening COc1ccc(NC(=O)C(=O)NCCN2CCN(C(=O)C(c3ccccc3)c3ccccc3)CC2)cc1 returned CYP2C19 inh 9, CYP2C19 activ 0.9, CYP2C9 inh 16, Cav32 inh -0.012 and CYP2C9 act 0.8.

Bioassay records: PubChem BioAssay, several laboratories
